Shown are actives, neighbours in structure and some others; about 19% of the full set was active somewhere.
DT40 TDP1 no CPT = qHTS for Inhibitors of human tyrosyl-DNA phosphodiesterase 1 (TDP1): qHTS in cells in absence of CPT; DT40 Tdp1-/- hTDP1 cells, no CPT, ATP luminescence, 48 h; Potency, µM (doses to about 46.2 µM), inactives show at the top dose activity change, negative = growth inhibition, most hits filed as inhibitors; AID 686978, 2013; actives 15% (n = 420,000); also: potency is read from the fitted curve at half-maximal effect; % is scaled to controls: 0 for no effect and ±100 for the full control effect; nearly all actives have a fitted effect of over 55% in size
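A cellular qHTS used chicken DT40 cells lacking endogenous Tdp1 but carrying stably transfected human TDP1. Compounds were applied without camptothecin, and cell growth kinetics were judged by ATP-dependent luminescence after ≥48 hr.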
DT40 TDP1 CPT = DT40-hTDP1 cell growth loss with CPT; chicken DT40 Tdp1-/-;hTDP1 cells + 20 nM CPT, ATP luminescence, 48 h; Potency, µM (doses to about 46.2 µM), for the others: top-dose activity change, negative = growth inhibition, hits mostly inhibitors; actives 12% (n = 420,000); AID 686979; also: potency is read from the fitted curve at half-maximal effect; % is scaled to controls: 0 for no effect and ±100 for the full control effect; nearly all actives have a fitted effect of over 55% in size
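Chicken DT40 Tdp1-/- cells stably complemented with human TDP1 were seeded at 400 cells/well in medium containing 20 nM camptothecin, exposed to pin-transferred compounds, and grown at 37 °C for at least 48 hr. Viability was read as ATP luminescence.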
TGFb inhibitor = TGF-b pathway inhibition | Potency, µM (doses to about 46.1 µM), inactives show at the top dose activity, negative = inhibition, actives largely listed as inhibitors | actives 1.2% (n = 410,000) | HepG2 CAGA-GFP TGF-b/SMAD3 reporter, GFP fluorescence, 18 h; TGF-beta stimulated, 500 pg/mL final; also: potency is read from the fitted curve at half-maximal effect; % is scaled to controls: 0 for no effect and ±100 for the full control effect; nearly all actives have a fitted effect of over 65% in size
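Read-out: total well GFP (ex488/em500-530) summed from mean per-cell fluorescence. Cells: HEPG2 CAGA-GFP, 1% FBS DMEM, 18 h at 37 degrees C with 500 pg/mL final TGF-beta. Unstimulated wells served as the full-inhibition control; stimulated DMSO wells = 0%.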
HepG2 viability = HepG2 cytotoxicity, counter-screen for TGF-b inhibitors | AID 588856 | HepG2 CAGA-GFP viability, ATP luminescence, 18 h | actives 0.76% (n = 410,000) | Potency, µM (titrated, usually from 46.1 µM), for the others: at the highest dose activity change, negative = cytotoxicity, hits mostly cytotoxic; also: potency is read from the fitted curve at half-maximal effect
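HepG2 CAGA-GFP cells (1000/well, DMEM with 1% FBS) received compound, then TGF-beta at 500 pg/mL final, and were incubated 18 hours at 37 degrees C. Viability was read by CellTiter-Glo luminescence. Media-only wells were set as complete cell-killing and DMSO as no toxicity.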
TDP1 block = TDP1 (human) enzyme inhibition. Q9NUW8. recombinant TDP1, AlphaScreen DNA substrate cleavage. Potency, µM (series often up to 130 µM), without a hit: top-dose activity change, negative = inhibition, most hits filed as inhibitors. actives 0.28% (n = 350,000); also: potency is read from the fitted curve at half-maximal effect; % is scaled to controls: 0 for no effect and ±100 for the full control effect; nearly all actives have a fitted effect of over 40% in size
Target sequence (Q9NUW8 whole entry, looked up): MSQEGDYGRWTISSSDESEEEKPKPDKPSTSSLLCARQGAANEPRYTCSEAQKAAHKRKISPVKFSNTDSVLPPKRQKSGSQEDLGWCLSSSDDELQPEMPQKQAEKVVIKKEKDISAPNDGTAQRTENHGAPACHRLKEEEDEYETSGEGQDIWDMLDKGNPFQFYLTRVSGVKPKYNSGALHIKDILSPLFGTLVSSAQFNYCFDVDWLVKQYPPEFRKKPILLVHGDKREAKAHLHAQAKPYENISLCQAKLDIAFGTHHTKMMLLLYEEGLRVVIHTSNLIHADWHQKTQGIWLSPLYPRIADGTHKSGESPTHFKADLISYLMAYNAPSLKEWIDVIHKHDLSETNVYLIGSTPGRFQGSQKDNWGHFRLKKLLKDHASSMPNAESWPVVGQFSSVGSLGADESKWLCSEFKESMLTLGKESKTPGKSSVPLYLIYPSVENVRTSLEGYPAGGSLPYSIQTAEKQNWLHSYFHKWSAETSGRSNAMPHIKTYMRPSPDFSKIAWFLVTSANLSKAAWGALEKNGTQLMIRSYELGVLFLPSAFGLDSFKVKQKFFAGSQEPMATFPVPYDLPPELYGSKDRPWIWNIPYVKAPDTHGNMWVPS
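Compounds were preincubated with Tdp1 (1 nM final) for 15 min at room temperature before substrate (15 nM final) started a 5 min reaction; beads (10 ug/ml final) were then added for 10 min before AlphaScreen detection.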
IL1B secr inh = inhibitors of inflammasome signaling (IL-1 beta secretion); THP-1 LPS/ATP IL-1B secretion, AlphaLISA, 16 h; hits give low values; actives 4.7% (n = 360,000); AID 743279; activity change, % at 57.5 µM; in the data active = activity change below about -50%; inconclusive = mostly about -30% to -49%; also: % is scaled to controls: 0 for no effect and ±100 for the full control effect
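THP-1 cells pretreated 1 hr with compounds (up to 57.5 uM final), then stimulated with LPS (250 ng/mL final) plus ATP (1.25 mM final); secreted IL-1B measured by AlphaLISA after 16 hr, decreased signal indicating inhibition.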
An asterisk follows results filed as active; ? = inconclusive; . = no result given; [ ] = remark or other dose. Unless noted, calls follow the shape of the dose curve; as a rule, active = well fitted curve in the direction sought with a large enough effect; inconclusive = small, poorly fitted or top-dose-only effect, or another doubt; inactive = no such curve, though single readings can be large; an effect the other way counts as inactive or inconclusive.

SMILES	DT40 TDP1 no CPT	DT40 TDP1 CPT	TGFb inhibitor	HepG2 viability	TDP1 block	IL1B secr inh
COc1ccccc1CNc1cc(-c2c(C)noc2C)ncn1	-10%	-3%	.	.	.	.
CCOC(=O)c1c(C)[nH]c(C)c1S(=O)(=O)N(C)CC(=O)N1CCN(c2cccc(C)c2C)CC1	?	18µM*	?	-33%	8%	.
CC(C)Cn1c(N)c(/C=N/NC(=O)c2ccc(Cl)cc2)c(=O)n(C)c1=O	0%	3%	0%	11%	.	4
O=C(C[C@H]1C/C=C\C[C@@H](Cc2ccc(F)cc2)C(=O)O[C@@H](c2ccccc2)CNC1=O)NCCO	?	-11%	-12%	4%	0%	0
Cc1ccc2oc(C(=O)NCC(c3ccco3)N3CCCC3)c(C)c2c1 (stereo unspecified)	?	29µM*	-1%	-28%	5%	-22
Cc1ccc(C2CC(c3cccc(Cl)c3)n3nc(N)nc3N2)cc1 (stereo unspecified)	18µM*	15µM*	2%	-36%	9%	-22
O=C(NCc1ccccc1Cl)C(=O)NCC(c1ccc2c(c1)OCO2)N1CCOCC1 (stereo unspecified)	?	?	10%	7%	5%	.
Cc1cc(-n2c(C)cc(C(=S)N3CCOCC3)c2C)ccc1Br	16µM*	15µM*	8%	1%	8%	?
COC(=O)C(CCSC)NC(=O)c1cc2c(n(-c3ccc(Cl)cc3)c1=O)CCCC2=O (stereo unspecified)	-14%	-17%	0%	-26%	-3%	.
CCCCOc1ccc(C(=O)Oc2ccc(C)nc2)cc1	-10%	-23%	10%	-8%	-2%	-9
NC(=S)N/N=C\c1ccc(-c2cccc(Cl)c2Cl)o1	4.6µM*	5.2µM*	?	-10%	7%	0
CC(=O)c1ccc(S(=O)(=O)N2CCN(C(=O)c3cccc(S(=O)(=O)N4CC(C)OC(C)C4)c3)CC2)cc1 (stereo unspecified)	-18%	-26%	-9%	6%	.	40
CCOc1c2ccc(C(=O)N[C@H](C)C3CCCCC3)cc2nn1CCOC	1µM*	1.8µM*	-11%	-15%	3%	42
COc1ccc(/C=C/c2ccc3c(Br)ccc(O)c3n2)cc1	21µM*	10µM*	-9%	-19%	.	103
C=CCN(C(=O)Cn1nc(C)n2c(cc3cc(C)ccc32)c1=O)c1ccccc1	?	?	-3%	-24%	2%	-20
Cc1c(Nc2scc(-c3ccccc3)[n+]2-c2ccccc2)c(=O)n(-c2ccccc2)n1C	21µM*	?	10%	-8%	5%	-27
COc1cc(CNC2CCCc3ccccc32)cc(OC)c1OC (stereo unspecified)	21µM*	?	3%	-24%	-5%	-13
FC(F)(F)c1ccccc1Cc1c(C2CCCCC2)nc2ccc(Cl)cn12	?	?	?	-31%	.	-21
CCc1cccc(C)c1Nc1c(-c2ccc(F)cc2)nc2sccn12	?	?	?	-35%	8%	.
CN1CCOc2ccc(S(=O)(=O)N3CCN(S(=O)(=O)c4c(F)cccc4F)CC3)cc21	.	.	.	.	0%	.
CC(=O)Nc1ccc2nc(SCc3ccccc3)sc2c1	?	-27%	27%	-2%	-4%	.
CCN(CC)S(=O)(=O)c1cc(C(=O)Nc2ccncc2)ccc1Cl	16µM*	23µM*	?	-33%	4%	-56*
O=c1cnc2cnc(N3CCNCC3)nc2n1CCc1ccccc1	-24%	10%	.	.	.	.
NC(=S)NNC(N)=S	.	.	.	.	9%	.
COc1ccc(Cn2c(=S)[nH]c3cc(C(=O)N4CCN(c5ccccc5)CC4)ccc3c2=O)cc1	?	?	-22%	-30%	0%	60
SMILES	DT40 TDP1 no CPT	DT40 TDP1 CPT	TGFb inhibitor	HepG2 viability	TDP1 block	IL1B secr inh
COc1cc2c(cc1OC)-c1cc(Nc3cccc(F)c3)nc(=O)n1CC2	?	4%	2%	-6%	.	-26
CCn1cc(C(=O)NCCc2ccc(OC)c(OC)c2)c(=O)c2cc(S(=O)(=O)N3CCOCC3)ccc21	18µM*	?	-13%	-12%	9%	-18
C[C@H]1CN([C@@H](C)CO)S(=O)(=O)c2ccc(-c3ccccc3)cc2O[C@H]1CN(C)C(=O)C1CCC1	15µM*	?	0%	-12%	.	19
CCN(CC(=O)Nc1ccccc1OC)C(=O)c1ccc2[nH]c3c(c2c1)CC(C)CC3 (stereo unspecified)	?	18µM*	?	-27%	6%	-6
c1ccc2c(Nc3nc(N4CCOCC4)c4ccccc4n3)cccc2c1	23µM*	13µM*	25µM*	-39%	0%	-109*
CN(Cc1ccc(OC(F)F)cc1)C(=O)c1cccc(S(=O)(=O)N2CCN(c3ccccc3)CC2)c1	2.9µM*	15µM*	-32%	-14%	.	-62*
COc1ccccc1CNc1ccc(-c2nc(-c3cccc(C)c3)no2)cc1[N+](=O)[O-]	-15%	-1%	21%	2%	9%	.
COc1ccccc1/C=C(/C(=O)OCC(=O)Nc1ccccc1C(C)C)c1ccccc1	21µM*	?	?	-35%	0%	-11
COc1nc(Nc2ccc([N+](=O)[O-])cc2)nc(NC2CCCCC2)n1	?	?	1%	-8%	11%	-78*
O=C(COc1ccccc1Cl)Nc1ccc(CN2CCCCC2)cc1	?	-11%	7%	-17%	3%	-24
COCCNC(=O)Cn1cnc2sc(C)c(S(=O)(=O)N3CCN(c4ccccc4OC)CC3)c2c1=O	-8%	11%	24%	11%	3%	13

Compound activity (PubChem)
